Experimental data reported in PubChem BioAssay (EPA / NIEHS).
Active and inactive are the calls of the source. The calls were made as follows: active = hit-call score of the fitted dose curve at least 0.9, where 1 is the maximum; inactive = score below 0.9.

Key:
[1] = read-out: Monokine induced gamma interferon (MIG), CXCL9 (gene 4283); test: BSK_hDFCGF_MIG: BioMAP Diversity Plus: hDFCGF Assay for Monokine induced gamma interferon (MIG) Biomarker Activity (AID 2283063); details: primary human foreskin fibroblasts; actives raise or lower the signal
Procedure, shortened: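 Endpoint derived by bidirectional fitting relative to DMSO; MIG quantified via ELISA in primary human foreskin fibroblasts harvested 24 h after dosing.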

[2] = read-out: Matrix Metallopeptidase 1 (MMP1), MMP1 (gene 4312); test: BSK_hDFCGF_MMP1: BioMAP Diversity Plus: hDFCGF Assay for Matrix Metallopeptidase 1 (MMP1) Biomarker Activity (AID 2283064); details: primary human foreskin fibroblasts; actives raise or lower the signal
Procedure, shortened: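 MMP1 levels quantified by ELISA 24 h after dosing human dermal fibroblast cultures, with parallel SRB total-protein staining for overt cytotoxicity. Data fitted in both directions against DMSO baseline.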

[3] = read-out: Vascular cell adhesion molecule 1 (VCAM1), VCAM1 (gene 7412); test: BSK_hDFCGF_VCAM1: BioMAP Diversity Plus: hDFCGF Assay for Vascular cell adhesion molecule 1 (VCAM1) Biomarker Activity (AID 2283065); details: primary human foreskin fibroblasts; actives raise or lower the signal;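 as to AC50: VCAM-1 protein level quantified by ELISA after 24 h chemical exposure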
Procedure, shortened: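 Measured after 24 h chemical treatment of primary human skin fibroblasts, VCAM-1 was detected by ELISA and concentration-response analysed in both directions versus DMSO vehicle.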

[4] = read-out: Plasminogen activator inhibitor-1 (PAI1), SERPINE1 (gene 5054); test: BSK_hDFCGF_PAI1: BioMAP Diversity Plus: hDFCGF Assay for Plasminogen activator inhibitor-1 (PAI1) Biomarker Activity (AID 2283066); details: primary human foreskin fibroblasts; actives raise or lower the signal
Procedure, shortened: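 PAI-1 levels in human dermal foreskin fibroblasts were quantified by ELISA 24 h after dosing, with gain or loss analysed against DMSO. Overt cytotoxicity was checked by sulforhodamine B total-protein staining in parallel cultures.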

[5] = read-out: Intercellular Adhesion Molecule 1 (ICAM1), ICAM1 (gene 3383); test: BSK_KF3CT_ICAM1: BioMAP Diversity Plus: KF3CT Assay for Intercellular Adhesion Molecule 1 (ICAM1) Biomarker Activity (AID 2283067); details: primary human keratinocytes with fibroblasts; actives raise or lower the signal
Procedure, shortened: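 Bidirectional curve fitting against a DMSO baseline was applied to ICAM-1 ELISA signal from primary human skin co-cultures harvested 24 h after treatment, with SRB staining of parallel wells for overt cytotoxicity.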

[6] = read-out: Interferon-gamma inducible Protein 10 (IP10), CXCL10 (gene 3627); test: BSK_KF3CT_IP10: BioMAP Diversity Plus: KF3CT Assay for Interferon-gamma inducible Protein 10 (IP10) Biomarker Activity (AID 2283068); details: primary human keratinocytes with fibroblasts; actives raise or lower the signal
Procedure, shortened: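 Signal is secreted/surface IP-10 by ELISA in a human primary skin co-culture of keratinocytes and foreskin fibroblasts, taken 24 h post-dosing; DMSO served as negative control.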

[7] = BSK_KF3CT_SRB: Viability Assessment in the BioMAP Diversity Plus: KF3CT Assay (AID 2283069); details: primary human keratinocytes with fibroblasts;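 also: read 24 h after compound addition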
Procedure, shortened: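 Cytotoxicity was gauged by SRB staining (0.1% SRB, 10% TCA fixation, 560 nm) of parallel cultures at 24 h. The cells were primary human skin keratinocytes co-cultured with fibroblasts, and activity was fitted in both directions against DMSO.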

[8] = read-out: Interleukin-1 alpha (IL1a), IL1A (gene 3552); test: BSK_KF3CT_IL1a: BioMAP Diversity Plus: KF3CT Assay for Interleukin-1 alpha (IL1a) Biomarker Activity (AID 2283070); details: primary human keratinocytes with fibroblasts; actives raise or lower the signal
Procedure, shortened: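 IL-1a was detected by ELISA 24 h after chemical treatment of a co-culture of human skin keratinocytes and foreskin fibroblasts. Gain or loss of signal was fitted against the DMSO baseline.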

[9] = read-out: TIMP metallopeptidase inhibitor 2 (TIMP2), TIMP2 (gene 7077); test: BSK_KF3CT_TIMP2: BioMAP Diversity Plus: KF3CT Assay for TIMP metallopeptidase inhibitor 2 (TIMP2) Biomarker Activity (AID 2283071); details: primary human keratinocytes with fibroblasts; actives raise or lower the signal
Procedure, shortened: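 TIMP-2 measured by ELISA at 24 h in human keratinocyte/fibroblast primary co-cultures exposed to chemicals. Both increases and decreases were fitted against DMSO. Parallel cultures were stained with SRB for total protein as an overt-cytotoxicity check.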

[10] = read-out: Transforming growth factor beta 1 (TGFb1), TGFB1 (gene 7040); test: BSK_KF3CT_TGFb1: BioMAP Diversity Plus: KF3CT Assay for Transforming growth factor beta 1 (TGFb1) Biomarker Activity (AID 2283072); details: primary human keratinocytes with fibroblasts; actives raise or lower the signal
Procedure, shortened: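 ELISA quantifies TGF-b1 at 24 h post-dose in a primary human skin co-culture of keratinocytes and fibroblasts, with gain or loss judged against DMSO. Parallel SRB total-protein staining flags overt cytotoxicity.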

[11] = read-out: C-C motif chemokine 2 (Homo sapiens) (UniProt P13500); test: BSK_KF3CT_MCP1: BioMAP Diversity Plus: KF3CT Assay for Monocyte Chemoattractant Protein 1 (MCP1/CCL2) Biomarker Activity (AID 2283073); details: primary human keratinocytes with fibroblasts; actives raise or lower the signal
Procedure, shortened: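 Biomarker MCP-1 is measured by ELISA in primary human keratinocytes co-cultured with foreskin fibroblasts, 24 h after chemical treatment; DMSO serves as the negative control and activity baseline.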

[12] = read-out: Matrix Metallopeptidase 9 (MMP9), MMP9 (gene 4318); test: BSK_KF3CT_MMP9: BioMAP Diversity Plus: KF3CT Assay for Matrix Metallopeptidase 9 (MMP9) Biomarker Activity (AID 2283074); details: primary human keratinocytes with fibroblasts; actives raise or lower the signal;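 as to AC50: MMP9 protein level quantified by ELISA in the co-culture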
Procedure, shortened: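 MMP-9 quantified by ELISA after 24 h chemical treatment of primary human skin keratinocyte/fibroblast co-cultures; gain or loss fitted against DMSO, with parallel SRB staining (0.1% SRB, 560 nm) for overt cytotoxicity.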

[13] = read-out: urokinase plasminogen activator (uPA), PLAU (gene 5328); test: BSK_KF3CT_uPA: BioMAP Diversity Plus: KF3CT Assay for urokinase plasminogen activator (uPA) Biomarker Activity (AID 2283075); details: primary human keratinocytes with fibroblasts; actives raise or lower the signal
Procedure, shortened: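 ELISA read-out of uPA 24 h after dosing human skin keratinocytes co-cultured with foreskin fibroblasts. Signal change fitted both ways relative to DMSO; sulforhodamine B on parallel cultures marks overt cytotoxicity.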

CD40, CD40 (gene 958) = test: BSK_LPS_CD40: BioMAP Diversity Plus: LPS Assay for CD40 Biomarker Activity (AID 2283076); details: primary human HUVEC with PBMC; actives raise or lower the signal
Procedure, shortened: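 Using a multiplexed primary human co-culture (umbilical vein endothelium plus PBMC), CD40 was read by ELISA 24 h after dosing, with cytotoxicity tracked by sulforhodamine B staining of parallel cultures and activity fitted bidirectionally versus DMSO.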

[14] = read-out: E-selectin (Homo sapiens) (UniProt P16581); test: BSK_LPS_Eselectin: BioMAP Diversity Plus: LPS Assay for Eselectin Biomarker Activity (AID 2283077); details: primary human HUVEC with PBMC; actives raise or lower the signal
Procedure, shortened: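 Dose chemical onto LPS-driven HUVEC/PBMC co-culture; after 24 h, run ELISA for E-selectin; fit up- and down-going responses relative to DMSO control.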

[15] = read-out: Interleukin-8 (IL8), CXCL8 (gene 3576); test: BSK_LPS_IL8: BioMAP Diversity Plus: LPS Assay for Interleukin-8 (IL8) Biomarker Activity (AID 2283078); details: primary human HUVEC with PBMC; actives raise or lower the signal
Procedure, shortened: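 In this LPS system, chemical-treated human umbilical vein endothelium/PBMC co-cultures were harvested at 24 h for IL-8 ELISA.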

[16] = BSK_LPS_SRB: Viability Assessment in the BioMAP Diversity Plus: LPS Assay (AID 2283079); details: primary human HUVEC with PBMC;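 also: total protein by sulforhodamine B absorbance as a cytotoxicity measure; measured one day after compound addition; fitted in both directions against DMSO so loss or gain of signal counts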
Procedure, shortened: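 Cytotoxicity endpoint in human endothelial–PBMC co-culture: 24 h exposure, then SRB (0.1%) staining, 560 nm read.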

[17] = read-out: Interleukin-1 alpha (IL1a), IL1A (gene 3552); test: BSK_LPS_IL1a: BioMAP Diversity Plus: LPS Assay for Interleukin-1 alpha (IL1a) Biomarker Activity (AID 2283080); details: primary human HUVEC with PBMC; actives raise or lower the signal
Procedure, shortened: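 Primary human HUVEC and PBMC co-culture stimulated with LPS is dosed and harvested at 24 h. Both increases and decreases in ELISA-measured IL-1a are scored relative to DMSO.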

[18] = read-out: Monocyte Chemoattractant Protein-1 (MCP1), CCL2 (gene 6347); test: BSK_LPS_MCP1: BioMAP Diversity Plus: LPS Assay for Monocyte Chemoattractant Protein-1 (MCP1) Biomarker Activity (AID 2283081); details: primary human HUVEC with PBMC; actives raise or lower the signal;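 as to AC50: secreted MCP-1 protein quantified by ELISA in culture supernatant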
Procedure, shortened: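 Values derive from bidirectional fitting against DMSO of ELISA-measured MCP-1 in a human primary endothelial and mononuclear cell co-culture, 24 h after chemical addition under LPS activation.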

[19] = BSK_LPS_PGE2: BioMAP Diversity Plus: LPS Assay for Prostaglandin E2 (PGE2) Biomarker Activity (AID 2283082); details: primary human HUVEC with PBMC; actives raise or lower the signal;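 as to AC50: secreted prostaglandin E2 measured by ELISA in LPS-stimulated co-culture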
Procedure, shortened: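 PGE2 release measured by ELISA in an LPS-activated co-culture of human umbilical vein endothelial cells and peripheral blood mononuclear cells, read at 24 h post-dosing. DMSO served as baseline for bidirectional curve fitting.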

Measured: AC50

Chain of E-selectin (Homo sapiens) (P16581 whole entry, looked up): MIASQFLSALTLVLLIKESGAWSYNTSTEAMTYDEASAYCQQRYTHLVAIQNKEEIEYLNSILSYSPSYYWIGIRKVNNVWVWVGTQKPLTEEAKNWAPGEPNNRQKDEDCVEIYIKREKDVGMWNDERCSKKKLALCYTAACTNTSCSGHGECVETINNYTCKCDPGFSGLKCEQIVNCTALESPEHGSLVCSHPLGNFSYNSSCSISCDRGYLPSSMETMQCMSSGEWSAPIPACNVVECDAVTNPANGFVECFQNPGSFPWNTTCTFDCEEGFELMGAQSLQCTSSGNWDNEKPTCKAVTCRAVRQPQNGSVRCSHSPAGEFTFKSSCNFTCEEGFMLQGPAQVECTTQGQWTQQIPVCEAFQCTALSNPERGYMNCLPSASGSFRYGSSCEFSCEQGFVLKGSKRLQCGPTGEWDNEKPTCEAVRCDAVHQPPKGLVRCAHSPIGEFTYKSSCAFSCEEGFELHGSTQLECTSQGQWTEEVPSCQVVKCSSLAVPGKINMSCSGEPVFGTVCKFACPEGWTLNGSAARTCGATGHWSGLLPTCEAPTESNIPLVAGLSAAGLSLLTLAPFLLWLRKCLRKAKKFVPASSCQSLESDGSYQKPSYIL

CC/C(=C\C(=N/O)C(N)=O)C(C)[N+](=O)[O-] (stereo not given)
inactive: all assays above

CCOc1cccc(-n2cc(C(=O)N3CCN(c4cc(C(=O)O)c5ccccc5c4)CC3)nc2-c2ccc(C)cc2)c1
active: [1] 26.3 µM | [2] 16.5 µM | [3] 12.9 µM | [4] 6.1 µM | [5] 30.5 µM | [6] 29.2 µM | [7] 21.3 µM | [8] 30.1 µM | [9] 14.7 µM | [10] 14.4 µM | [11] 19.2 µM | [12] 19.7 µM | [13] 31.2 µM | CD40, CD40 (gene 958) 14.2 µM | [14] 31.3 µM | [15] 27.2 µM | [16] 13.7 µM | [18] 30.7 µM | [19] 29.4 µM

O=C(O)CC(O)C(=O)O (stereo not given)
inactive: all assays above

On1ccccc1=S
active: [1] 0.204 µM | [2] 1.35 µM | [3] 0.479 µM | [4] 1.7 µM | [5] 10.4 µM | [6] 10.3 µM | [7] 6.33 µM | [8] 10.2 µM | [9] 11.6 µM | [10] 9.8 µM | [12] 8.53 µM | [13] 11 µM | CD40, CD40 (gene 958) 19.8 µM | [14] 31.2 µM | [16] 26.2 µM | [19] 31.1 µM
inactive: [15] | [18]

CCOC(=O)c1ccc(C2CCC(NC[C@H](O)COc3ccc(O)c(NS(C)(=O)=O)c3)CC2)cc1 (stereo not given in full)
active: [1] 24.7 µM | [2] 15.7 µM | [3] 8.27 µM | [4] 8.8 µM | [10] 18.7 µM | [12] 27.2 µM | [15] 30.9 µM | [16] 26.1 µM | [18] 34.1 µM
not listed: [17]
inactive: all other assays above

CN(C)c1ccc(Cc2ccc(N(C)C)cc2)cc1
active: [2] 20 µM | [15] 20 µM | [19] 5.6 µM
not listed: [17]
inactive: all other assays above
